Experimental findings from PubChem BioAssay (NCATS) are described below.

Records with an inconclusive call do not appear. This is one part of the list. Activity calls are given as the source filed them. Unless noted, the call rests on the fitted dose curve; in most records, active means well fitted curve in the direction sought with a large enough effect; inconclusive means small, poorly fitted or top-dose-only effect, or another doubt; inactive means no such curve, though single readings can be large; an effect the other way counts as inactive or inconclusive.

A short description of experiment [1]: qHTS assay for environmental chemicals that activate the Aryl hydrocarbon Receptor (AhR) signaling pathway (AID 651777). Further: % of control where 0% means no effect; nearly all actives have a fitted effect of over 15% in size. To be noted: 1A2-DRE human hepatoma cells, luciferase, 24 h; activation: stronger effect = higher value. Put shortly: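 Human hepatoma 1A2-DRE cells stably carrying a DRE/CYP1A2 promoter–luciferase reporter, 1,200 cells/well, exposed to compound 24 hr at 37 C. Luciferase read by One-Glo luminescence after 30 min at room temperature; increased signal marks AhR activation.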
(In general: qHTS replaces the single test concentration by a dilution series.)

The target in experiment [2] is Peroxisome proliferator-activated receptor alpha (Homo sapiens) (UniProt Q07869). Description: qHTS assay for small molecule agonists of the peroxisome proliferator-activated receptor alpha (PPARalpha) signaling pathway (AID 651778). Further: % of control where 0% means no effect. The conditions noted are these: PathHunter PPARalpha complementation, chemiluminescence, 6 h; max response: stronger effect = higher value. Put shortly: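 Enzyme-fragment complementation assay in which ligand-bound PPARalpha translocates and forms an active enzyme that generates chemiluminescence. Cells were plated overnight, exposed to compound for 6 hr at 37 C, and then given detection reagent for 60 min at room temperature.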

Experiment [3] is described as follows: qHTS assay for small molecule agonists of the antioxidant response element (ARE) signaling pathway measured by Nrf2-dependant transcriptional activity (AID 720636; active means well fitted curve in the direction sought with a large enough effect in the repeat runs; an effect the other way counts as inactive or inconclusive; further: % of control where 0% means no effect). Put shortly:
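ARE-luc HepG2 cells carrying an Nrf2-responsive luciferase reporter, in medium with 1% dialyzed FBS, exposed to compound for 16 hr at 37 C, 5% CO2. Luminescence read 30 min after ONE-Glo addition.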

Experiment [4] is described as follows: qHTS assay for small molecule agonists of the antioxidant response element (ARE) signaling pathway measured by Nrf2-dependant transcriptional activity - cell viability counter screen (AID 720653; active means well fitted curve in the direction sought with a large enough effect in the repeat runs; an effect the other way counts as inactive or inconclusive; further: potency means the concentration at half of the fitted maximal effect). To be noted: ARE-bla HepG2 viability, CellTiter-Glo ATP luminescence, 16 h; max response: stronger effect = lower value. Put shortly: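 ARE-bla HepG2 cells treated with compounds for 16 h at 37C; this counter screen measures viability as intracellular ATP by CellTiter-Glo luminescence after 30 min at room temperature.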

Experiment [5] is described as follows: qHTS assay for cell viability of HEK293 cells (AID 743288). Further: potency means the concentration at half of the fitted maximal effect; nearly all actives have a fitted effect of over 50% in size. The conditions noted are these: ATP luminescence (CellTiter-Glo), 18 h; max response: stronger effect = lower value. Put shortly: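 ATP luminescence (CellTiter-Glo) reports metabolically competent cell number after parental HEK293 cells, 2,000/well, were treated with DMSO-dissolved compounds for 18 h at 37 C; reagent incubation 30 min, room temperature.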

The nature of experiment [6]: qHTS profiling for inhibitors of Plasmodium falciparum (3D7) proliferation (AID 743322).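 Further: infected erythrocytes exposed to compound for 72 h before lysis; 100% = DMSO vehicle wells and 0% = 0.29 µM artemisinin.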 The conditions noted are these: P. falciparum 3D7 proliferation; at 28.7 µM (top of the series) unless noted. Put shortly:
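Parasite DNA was quantified by SYBR Green I fluorescence (ex 485, em 535 nm) after overnight lysis in saponin/Triton buffer at room temperature. Cultures at 0.3% parasitemia and 2.5% hematocrit were first exposed to compound for 72 h at 37 C; signals were normalised to artemisinin (0.29 uM) and vehicle wells.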

Experiment [7] can be described thus: qHTS profiling for inhibitors of Plasmodium falciparum (DD2) proliferation (AID 743323; call rule not given here). To be noted: lower = more inhibition; at 28.7 µM (top of the series) unless noted. Put shortly:
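Parasite DNA quantified by SYBR Green fluorescence (ex 485, em 535 nm) after saponin/Triton lysis and overnight dark incubation. Cultures: 0.3% parasitemia, 2.5% hematocrit, 72 h, 37 C; data scaled between DMSO and 0.29 uM artemisinin.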

Experiment [8] in a line: qHTS profiling for inhibitors of Plasmodium falciparum (HB3) proliferation (AID 743324).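 Further: 100% = DMSO vehicle wells and 0% = artemisinin-treated control wells.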 The conditions noted are these: Plasmodium falciparum HB3 blood-stage proliferation; at 28.7 µM (top of the series) unless noted. Put shortly: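 SYBR Green fluorescence (485 ex/535 em) of lysed cultures, incubated overnight at room temperature in the dark, quantifies parasite DNA. Infected erythrocytes at 0.3% parasitemia and 2.5% hematocrit were exposed 72 h; values normalized to DMSO and 0.29 uM artemisinin controls.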

The target of experiment [9] is Bifunctional 3'-5' exonuclease/ATP-dependent helicase WRN (Homo sapiens) (UniProt Q14191). In words: qHTS for Inhibitors of WRN Helicase: Confirmatory Assay for Cherry-picked Compounds. (AID 720497). Further: nearly all actives have a fitted effect of over 65% in size. Put shortly: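 Kinetic fluorescence unwinding readout (525/598 nm) of a forked duplex oligonucleotide substrate, 100 nM, with 2 mM ATP and 20 nM WRN. Compounds were added 15 min before substrate at room temperature. Activity was scaled between uninhibited enzyme and buffer-only controls.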

The nature of experiment [10]: qHTS for Inhibitors of WRN Helicase: Thiazole Orange DNA Binding Counterscreen (AID 720499).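 Further: drop in dye fluorescence marks compound binding to DNA; on the % scale 0 is the no-effect control and ±100 the full control effect; nearly all actives have a fitted effect of over 60% in size.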 Put shortly: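 Dye-displacement counterscreen: 50 nM DNA + 100 nM ThO, cpd added by pintool, 15 min RT, fluorescence ex 480/em 530 nm.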
Experiment [11] deals with RecQ-like DNA helicase BLM (Homo sapiens) (UniProt P54132). Description: qHTS for Inhibitors of WRN Helicase: BLM Helicase Counterscreen for WRN Inhibitors (AID 720503).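 Further: plate controls were DMSO vehicle for no effect and enzyme-free control wells for full effect; nearly all actives have a fitted effect of over 60% in size.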 Put shortly: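 Reactions were started with 100 nM DNA substrate and 2 mM ATP (final) after compound and 1 nM BLM stood 15 min at room temperature in Tris-HCl pH 8.0 buffer with NaCl, MgCl2, DTT and Tween-20. Two red-fluorescence reads 15 min apart were normalized against DMSO and no-enzyme wells.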

The nature of experiment [12]: qHTS Assay for Identifying Gametocytocidal Compounds (AID 743244). Further: potency means the concentration at half of the fitted maximal effect. The conditions noted are these: P. falciparum 3D7 stage III-V gametocytes, alamarBlue, 72 h; max response: stronger effect = lower value. Put shortly: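 Late gametocytes (III–V), P. falciparum 3D7; 72 h drug, then 24 h alamarBlue; resazurin reduction read by fluorescence.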
In experiment [13] the target is Tyrosine-protein kinase Yes (Homo sapiens) (UniProt P07947). In words: qHTS for small molecule inhibitors of Yes1 kinase: Primary Screen (AID 686947). Further: potency means the concentration at half of the fitted maximal effect; nearly all actives have a fitted effect of over 60% in size. The conditions noted are these: Yes1 kinase biochemical qHTS inhibition. Put shortly:
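ADP-Glo luminescence reports ADP formed by 4 nM Yes1 phosphorylating poly(E4Y) (0.3 mg/mL) with 0.1 mM ATP for 60 min at room temperature, following 20 min compound preincubation; normalised between DMSO wells with and without enzyme.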

Experiment [14] in a line: qHTS for small molecule inhibitors of Yes1 kinase: Counter Assay (AID 686950).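 Further: no kinase present so only ADP-Glo detection of a fixed ADP amount is tested; luminescence from ADP-Glo reporting ADP in a fixed ATP and ADP mixture; 0% = DMSO wells with ATP plus ADP and -100% = ATP-only wells without ADP.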 Put shortly:
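No kinase present; 0.08 mM ATP + 0.02 mM ADP in 50 mM Tris pH 7.5, 10 mM MgCl2, 150 mM NaCl, 1 mM DTT; 20 min compound preincubation, 60 min RT, ADP-Glo luminescence, normalized to ATP/ADP (max) and ATP-only (min).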

Bifunctional 3'-5' exonuclease/ATP-dependent helicase WRN (Homo sapiens), sequence (Q14191 whole entry, looked up): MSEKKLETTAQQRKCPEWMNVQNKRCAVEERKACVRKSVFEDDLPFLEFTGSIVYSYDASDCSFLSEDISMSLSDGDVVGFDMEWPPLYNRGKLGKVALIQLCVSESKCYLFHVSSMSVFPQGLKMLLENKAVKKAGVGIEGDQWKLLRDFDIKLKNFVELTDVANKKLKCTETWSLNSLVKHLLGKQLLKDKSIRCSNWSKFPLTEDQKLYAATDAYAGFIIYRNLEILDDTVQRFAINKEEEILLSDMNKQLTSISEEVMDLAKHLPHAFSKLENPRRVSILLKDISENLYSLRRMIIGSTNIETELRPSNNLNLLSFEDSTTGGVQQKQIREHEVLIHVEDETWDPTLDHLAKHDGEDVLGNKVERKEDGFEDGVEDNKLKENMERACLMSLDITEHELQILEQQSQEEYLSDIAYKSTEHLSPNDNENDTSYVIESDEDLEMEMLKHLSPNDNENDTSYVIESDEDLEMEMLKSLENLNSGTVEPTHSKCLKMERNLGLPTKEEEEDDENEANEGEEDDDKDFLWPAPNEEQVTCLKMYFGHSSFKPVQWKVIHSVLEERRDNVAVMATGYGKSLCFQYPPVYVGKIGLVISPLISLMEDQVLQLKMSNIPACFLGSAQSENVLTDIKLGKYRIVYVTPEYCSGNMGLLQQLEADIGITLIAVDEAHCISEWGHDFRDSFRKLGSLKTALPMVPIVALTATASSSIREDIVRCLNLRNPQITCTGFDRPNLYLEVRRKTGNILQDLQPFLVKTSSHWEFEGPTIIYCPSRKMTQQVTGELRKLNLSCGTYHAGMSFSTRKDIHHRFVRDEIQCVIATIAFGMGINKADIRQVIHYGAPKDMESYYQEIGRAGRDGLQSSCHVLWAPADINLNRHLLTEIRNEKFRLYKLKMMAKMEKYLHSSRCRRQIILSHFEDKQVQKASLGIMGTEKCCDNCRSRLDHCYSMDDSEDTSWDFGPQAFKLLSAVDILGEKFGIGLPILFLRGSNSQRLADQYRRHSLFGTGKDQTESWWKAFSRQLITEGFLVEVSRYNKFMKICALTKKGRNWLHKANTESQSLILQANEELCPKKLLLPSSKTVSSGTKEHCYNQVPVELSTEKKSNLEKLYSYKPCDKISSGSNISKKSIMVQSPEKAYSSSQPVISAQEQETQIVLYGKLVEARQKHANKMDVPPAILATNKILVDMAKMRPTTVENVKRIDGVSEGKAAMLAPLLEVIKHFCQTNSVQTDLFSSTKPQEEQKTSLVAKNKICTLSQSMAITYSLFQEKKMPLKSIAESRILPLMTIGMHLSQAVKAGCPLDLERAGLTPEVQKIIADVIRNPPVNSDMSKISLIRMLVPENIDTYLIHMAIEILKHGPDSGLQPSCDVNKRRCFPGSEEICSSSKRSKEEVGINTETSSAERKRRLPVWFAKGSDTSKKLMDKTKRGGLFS
RecQ-like DNA helicase BLM (Homo sapiens), sequence (P54132 whole entry, looked up): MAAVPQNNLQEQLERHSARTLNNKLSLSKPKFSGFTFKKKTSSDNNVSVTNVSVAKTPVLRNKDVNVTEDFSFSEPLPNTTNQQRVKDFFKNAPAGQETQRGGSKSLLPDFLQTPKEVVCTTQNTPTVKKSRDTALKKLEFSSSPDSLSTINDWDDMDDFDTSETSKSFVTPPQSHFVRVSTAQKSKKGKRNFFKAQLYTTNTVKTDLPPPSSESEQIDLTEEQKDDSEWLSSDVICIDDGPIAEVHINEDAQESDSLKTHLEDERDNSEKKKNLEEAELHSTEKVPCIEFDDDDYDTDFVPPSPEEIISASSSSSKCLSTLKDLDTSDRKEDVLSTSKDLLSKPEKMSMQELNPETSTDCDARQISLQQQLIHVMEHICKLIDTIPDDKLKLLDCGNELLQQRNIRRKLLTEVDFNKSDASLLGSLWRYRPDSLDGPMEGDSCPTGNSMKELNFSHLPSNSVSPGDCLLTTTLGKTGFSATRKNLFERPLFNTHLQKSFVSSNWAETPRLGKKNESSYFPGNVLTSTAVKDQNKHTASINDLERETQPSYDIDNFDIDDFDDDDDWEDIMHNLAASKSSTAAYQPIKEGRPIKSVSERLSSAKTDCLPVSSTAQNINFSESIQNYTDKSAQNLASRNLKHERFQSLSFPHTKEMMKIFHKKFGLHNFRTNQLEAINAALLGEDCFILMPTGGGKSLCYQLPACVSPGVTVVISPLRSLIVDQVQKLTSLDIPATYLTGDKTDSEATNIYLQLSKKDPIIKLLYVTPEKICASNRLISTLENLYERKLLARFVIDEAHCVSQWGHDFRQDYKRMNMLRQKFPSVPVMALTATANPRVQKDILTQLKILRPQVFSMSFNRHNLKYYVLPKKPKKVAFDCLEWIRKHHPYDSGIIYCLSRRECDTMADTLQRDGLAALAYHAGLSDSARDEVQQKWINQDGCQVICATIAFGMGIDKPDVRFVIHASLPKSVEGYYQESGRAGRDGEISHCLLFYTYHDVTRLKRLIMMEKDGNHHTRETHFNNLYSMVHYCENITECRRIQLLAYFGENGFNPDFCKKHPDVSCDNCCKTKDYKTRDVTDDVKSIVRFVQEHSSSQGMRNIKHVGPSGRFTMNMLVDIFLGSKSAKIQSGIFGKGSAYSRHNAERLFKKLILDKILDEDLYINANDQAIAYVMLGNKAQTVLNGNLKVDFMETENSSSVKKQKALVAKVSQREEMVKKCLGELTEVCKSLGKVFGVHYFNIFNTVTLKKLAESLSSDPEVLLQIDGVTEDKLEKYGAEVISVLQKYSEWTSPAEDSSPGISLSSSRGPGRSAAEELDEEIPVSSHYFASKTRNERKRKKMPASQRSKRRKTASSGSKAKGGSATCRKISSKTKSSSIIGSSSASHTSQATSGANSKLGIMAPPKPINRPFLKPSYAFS
Peroxisome proliferator-activated receptor alpha (Homo sapiens), sequence (Q07869 whole entry, looked up, the tested form may be a part): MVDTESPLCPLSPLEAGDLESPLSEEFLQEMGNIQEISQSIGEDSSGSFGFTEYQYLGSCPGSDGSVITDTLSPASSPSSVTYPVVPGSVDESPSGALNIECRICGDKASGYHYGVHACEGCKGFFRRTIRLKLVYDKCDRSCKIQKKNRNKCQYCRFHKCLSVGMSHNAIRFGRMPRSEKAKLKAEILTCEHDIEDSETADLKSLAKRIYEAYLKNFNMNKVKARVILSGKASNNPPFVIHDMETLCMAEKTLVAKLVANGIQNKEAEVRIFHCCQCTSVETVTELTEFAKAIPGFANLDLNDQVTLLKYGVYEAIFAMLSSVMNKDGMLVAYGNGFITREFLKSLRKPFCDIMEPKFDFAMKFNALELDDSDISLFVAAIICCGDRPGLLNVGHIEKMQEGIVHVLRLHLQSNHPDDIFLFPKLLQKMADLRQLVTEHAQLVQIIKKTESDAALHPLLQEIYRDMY
Tyrosine-protein kinase Yes (Homo sapiens), sequence (P07947 whole entry, looked up): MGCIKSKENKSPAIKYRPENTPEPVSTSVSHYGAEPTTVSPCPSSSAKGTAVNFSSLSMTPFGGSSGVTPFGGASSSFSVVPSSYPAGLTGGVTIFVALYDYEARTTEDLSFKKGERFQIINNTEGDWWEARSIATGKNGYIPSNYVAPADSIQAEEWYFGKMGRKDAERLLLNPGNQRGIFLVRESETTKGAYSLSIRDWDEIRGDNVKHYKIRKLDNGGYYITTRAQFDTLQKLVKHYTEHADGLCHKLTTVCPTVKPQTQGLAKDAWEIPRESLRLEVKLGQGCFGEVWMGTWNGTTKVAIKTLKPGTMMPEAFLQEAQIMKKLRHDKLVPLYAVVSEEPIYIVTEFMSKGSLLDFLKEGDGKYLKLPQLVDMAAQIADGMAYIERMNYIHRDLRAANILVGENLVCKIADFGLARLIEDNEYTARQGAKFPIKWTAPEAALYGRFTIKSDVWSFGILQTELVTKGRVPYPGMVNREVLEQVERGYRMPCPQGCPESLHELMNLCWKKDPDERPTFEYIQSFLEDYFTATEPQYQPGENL

On to `CC[C@H](C)[C@H]1O[C@]2(C=C[C@@H]1C)C[C@@H]1C[C@@H](C/C=C(\C)[C@@H](O[C@H]3C[C@H](OC)[C@@H](O[C@H]4C[C@H](OC)[C@@H](NC)[C@H](C)O4)[C@H](C)O3)[C@@H](C)/C=C/C=C3\CO[C@@H]4[C@H](O)C(C)=C[C@@H](C(=O)O1)[C@]34O)O2`, for which the activation in experiment [1] was -12% (inactive). Moreover, the max response in experiment [2] was 4.77% (inactive). In experiment [3], the Potency result is “inactive”. Further, the Potency in [4] was 25.1 µM (active); in [5], 50.1 µM (active).
Regarding `CSc1cccc(NC(=O)CC[C@H]2O[C@@H]3O[C@]4(C)CC[C@H]5[C@H](C)CC[C@@H]([C@@H]2C)[C@@]35OO4)c1`, the remaining parasite growth % (stronger effect = lower value) in [6] is -0.517%. For the same compound, the activity, percent of control in [7] amounted to 0.0476%. The remaining proliferation (% of control), lower = more inhibition in experiment [8] is 0.997%.
The corresponding values for `CCCCN(CCCC)CCC(OC(=O)O[C@H]1CCC[C@]2(C1)OOC1(O2)C2CC3CC(C2)CC1C3)c1cc2c(Cl)cc(Cl)cc2c2cc(C(F)(F)F)ccc12` (some centres not stated) are -0.262%, 0.194% and 0.0614%.
With `O=C(O)COc1ccccc1/C=C1\C(=O)NC(=O)N(CCC2=CCCCC2)C1=O`, the compound was classed as inactive in experiment [9], in experiment [10] and in experiment [11].
Take `COC(C(=O)C(O)C(C)O)C1Cc2cc3cc(OC4CC(OC5CC(O)C(O)C(C)O5)C(O)C(C)O4)c(C)c(O)c3c(O)c2C(=O)C1OC1CC(OC2CC(OC3CC(C)(O)C(O)C(C)O3)C(O)C(C)O2)C(O)C(C)O1` (configuration not stated): the Potency in [12] was 1.12 µM (active).
Turning to `CNC(=O)Oc1cc(C)c(C=Cc2cncc(C(=O)NC)c2)c(C)c1`, in [13], the Potency is 0.654 µM (active). For the same compound, the result in experiment [14] was inactive.
